Data published in PubChem BioAssay (NCATS).
Results filed as inconclusive are left out. The source made the active and inactive calls. The call rests on the fitted dose curve; in most records, active means well fitted cell-killing curve with a large enough effect; inconclusive means small, poorly fitted or top-dose-only effect, or effect the other way; inactive means flat fitted curve, though single readings scatter.

How the values were obtained:
Assay in all cases: Primary qHTS to identify gynecologic anti-cancer compounds using libraries of approved drugs and bioactive compounds (AID 1345084); further: nearly all actives have a fitted effect of over 55% in size
Details in all cases: Gynecologic cancer cell panel viability, ATPlite luminescence, 48 h; series mostly up to 57.5 µM
OV90 = tested on: OV90
Method in brief: (§1)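 48 h compound exposure at 37 C, 5% CO2; five-point qHTS. ATPlite luminescence readout of cell ATP.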

PA-1 = tested on: PA-1
Method in brief: as §1

SKOV3 = tested on: SKOV3
Method in brief: as §1

Tov-21-G = tested on: Tov-21-G
Method in brief: as §1

Tov112D = tested on: Tov112D
Method in brief: as §1
On the % scale 0 is the no-effect control and ±100 the full control effect.

COC1OC(O)C2(CCC3(O2)C(C)CC2OC(=O)C4(C)CCCC3(C)C24)C1O (stereo not given)
inactive: Potency (OV90) | Potency (PA-1) | Potency (SKOV3) | Potency (Tov-21-G) | Potency (Tov112D)

CCOc1ccc(-c2nn3ncccc3c2-c2ccc(S(C)(=O)=O)cc2)cc1
inactive: Potency (OV90) | Potency (PA-1) | Potency (SKOV3) | Potency (Tov-21-G) | Potency (Tov112D)

C=C(CC/C=C(\C)C(=O)O)C1(O)CC=C(C)CC1 (stereo not given)
inactive: Potency (OV90) | Potency (PA-1) | Potency (SKOV3) | Potency (Tov-21-G) | Potency (Tov112D)

CC(C)NC(=O)c1ccc(C#Cc2ccncc2)cn1
inactive: Potency (OV90) | Potency (PA-1) | Potency (SKOV3) | Potency (Tov-21-G) | Potency (Tov112D)

C=C1CCC2C(C)(C)CC(O)CC2(C)C1CCC(C)CCOC(=O)CCC(=O)O (stereo not given)
inactive: Potency (OV90) | Potency (PA-1) | Potency (SKOV3) | Potency (Tov-21-G) | Potency (Tov112D)

COc1cc(/C=C/C(=O)O[C@H]2[C@H](O)[C@@H](CO)O[C@@]2(CO)O[C@H]2O[C@H](CO)[C@@H](O)[C@H](O)[C@H]2O)cc(OC)c1O
inactive: Potency (OV90) | Potency (PA-1) | Potency (SKOV3) | Potency (Tov-21-G) | Potency (Tov112D)

CC(C)(O)C(O)C(=O)OCc1ccc(O[C@@H]2O[C@H](CO)[C@@H](O)[C@H](O)[C@H]2O)cc1 (stereo not given in full)
inactive: Potency (OV90) | Potency (PA-1) | Potency (SKOV3) | Potency (Tov-21-G) | Potency (Tov112D)

COC(=O)C1=CO[C@@H](O[C@@H]2O[C@H](CO)[C@@H](O)[C@H](O)[C@H]2O)[C@@H]2C(CO)=CC[C@H]12
inactive: Potency (OV90) | Potency (PA-1) | Potency (SKOV3) | Potency (Tov-21-G) | Potency (Tov112D)

C=CCC1=C[C@]2(OC)[C@H](C)[C@@H](c3ccc(OC)c(OC)c3)O[C@]2(OC)CC1=O
inactive: Potency (OV90) | Potency (PA-1) | Potency (SKOV3) | Potency (Tov-21-G) | Potency (Tov112D)

C=C1CC[C@@]2(OC1)O[C@H]1CC3[C@@H]4CC=C5C[C@@H](O)C[C@@H](O[C@@H]6OC[C@H](O)[C@H](O)[C@H]6O[C@@H]6O[C@@H](C)[C@H](O)[C@@H](O)[C@H]6O)[C@]5(C)C4CC[C@]3(C)[C@H]1[C@@H]2C (stereo not given in full)
inactive: Potency (OV90) | Potency (PA-1) | Potency (SKOV3) | Potency (Tov-21-G) | Potency (Tov112D)

C=C1C(=O)O[C@@H]2CC(C)=C([C@@H](C)CCCOC(C)=O)[C@@H](O)[C@H]12
inactive: Potency (OV90) | Potency (PA-1) | Potency (SKOV3) | Potency (Tov-21-G) | Potency (Tov112D)

CC(C)C1C(OC(=O)/C=C/c2ccccc2)CC2(C)OC2CCC2(C)OC2C1O (stereo not given)
inactive: Potency (OV90) | Potency (PA-1) | Potency (SKOV3) | Potency (Tov-21-G) | Potency (Tov112D)

CN(C)CCC[C@]1(c2ccc(F)cc2)OCc2cc(C#N)ccc21
inactive: Potency (OV90) | Potency (PA-1) | Potency (SKOV3) | Potency (Tov-21-G) | Potency (Tov112D)

C[C@H]1CC(=O)C2=C(C1)C(O)C(O)[C@@]1(O)[C@H]2C(=O)c2cccc(O)c2[C@@H]1O (stereo not given in full)
inactive: Potency (OV90) | Potency (PA-1) | Potency (SKOV3) | Potency (Tov-21-G) | Potency (Tov112D)

C/C=C/C=C/C(O)=C1/C(=O)[C@]2(C)C(=O)[C@@](C)(O)[C@H]1[C@H]([C@@]1(C)OC(=O)C(C)=C1O)[C@H]2C(=O)CC/C=C/C
inactive: Potency (OV90) | Potency (PA-1) | Potency (SKOV3) | Potency (Tov-21-G) | Potency (Tov112D)

CCC(C)/C=C(C)/C=C/C1=CC2=C(Cl)C(=O)C(C)(OC(C)=O)C(=O)C2=CN1C(CCC(=O)O)C(=O)O (stereo not given)
inactive: Potency (OV90) | Potency (PA-1) | Potency (SKOV3) | Potency (Tov-21-G) | Potency (Tov112D)

CC(C)(C)NS(=O)(=O)c1ccc(-c2ccc3[nH]nc(N)c3c2)cc1
inactive: Potency (OV90) | Potency (PA-1) | Potency (SKOV3) | Potency (Tov-21-G) | Potency (Tov112D)

C=C1C(=O)O[C@@H]2/C=C(\C)CC/C=C(\C(=O)O[C@@H]3O[C@H](CO)[C@@H](O)[C@H](O)[C@H]3O)CC[C@@H]12
inactive: Potency (OV90) | Potency (PA-1) | Potency (SKOV3) | Potency (Tov-21-G) | Potency (Tov112D)

O=C(O)CC(CCc1ccccc1)OC1OC(CO)C(O)C(O)C1O (stereo not given)
inactive: Potency (OV90) | Potency (PA-1) | Potency (SKOV3) | Potency (Tov-21-G) | Potency (Tov112D)

CC(=O)OCC(Cc1ccccc1)NC(=O)C(Cc1ccccc1)NC(=O)c1ccccc1 (stereo not given)
inactive: Potency (OV90) | Potency (PA-1) | Potency (SKOV3) | Potency (Tov-21-G) | Potency (Tov112D)

O=C(OCC(O)CO[C@@H]1O[C@H](C(=O)O)[C@@H](O)[C@H](O)[C@H]1O)c1ccccc1 (stereo not given in full)
inactive: Potency (OV90) | Potency (PA-1) | Potency (SKOV3) | Potency (Tov-21-G) | Potency (Tov112D)

C[C@@H]1O[C@@H](O[C@H]2[C@@H]3C=CO[C@@H](O[C@@H]4O[C@H](CO)[C@@H](O)[C@H](O)[C@H]4O)[C@@H]3[C@@]3(CO)O[C@@H]23)[C@H](OC(=O)/C=C/c2ccc(O)cc2)[C@H](O)[C@H]1O
inactive: Potency (OV90) | Potency (PA-1) | Potency (SKOV3) | Potency (Tov-21-G) | Potency (Tov112D)

CC(C(=O)Nc1cc(C#N)ccc1CCCC(=O)O)c1ccc(F)c2ccccc12 (stereo not given)
inactive: Potency (OV90) | Potency (PA-1) | Potency (SKOV3) | Potency (Tov-21-G) | Potency (Tov112D)

Oc1ccccc1-c1cc(-c2ccccc2F)[nH]n1
inactive: Potency (OV90) | Potency (PA-1) | Potency (SKOV3) | Potency (Tov-21-G) | Potency (Tov112D)

CC1OC(OC2C(OC3C(O[C@H]4CC[C@@]5(C)C(CC[C@]6(C)C5CC=C5C7CC(C)(C)CC(O)[C@]7(C)CC[C@]56C)C4(C)C)OC(C(=O)O)C(O)C3O)OCC(O)C2O)C(O)C(O)C1O (stereo not given in full)
inactive: activity change, negative = cytotoxicity (OV90) 9.07% [at 11.6 µM] | activity change, negative = cytotoxicity (PA-1) 30% [at 11.6 µM] | activity change, negative = cytotoxicity (SKOV3) 7.87% [at 11.6 µM] | activity change, negative = cytotoxicity (Tov-21-G) 6.64% [at 11.6 µM] | activity change, negative = cytotoxicity (Tov112D) 1.05% [at 11.6 µM]
